Results filed as inconclusive are left out. Activity calls are given as the source filed them. Unless noted, calls come from the whole dose curve; as a rule, active = well fitted curve in the direction sought with a large enough effect in the repeat runs; inconclusive = weak or mixed curves; inactive = no such curve, though single readings can be large; an effect the other way counts as inactive or inconclusive.
Experiments:
[1] = A CellTox Green Cytotoxicity Assay to monitor cytotoxicity in HepG2 cells - 0 hour (AID 1224882); note: nearly all actives have a fitted effect of over 35% in size; note: potency is the fitted concentration of half-maximal effect
Summary of the method: (§1)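 First, HepG2 cells (600/well) mixed with reagent were plated; second, after 5 h at 37 C they received compounds via pintool; third, fluorescence was measured at 0 h through 40 h at 8 h intervals.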

[2] = A CellTox Green Cytotoxicity Assay to monitor cytotoxicity in HepG2 cells - 32 hour (AID 1224883); note: nearly all actives have a fitted effect of over 50% in size; note: potency is the fitted concentration of half-maximal effect
Summary of the method: as §1

[3] = A CellTox Green Cytotoxicity Assay to monitor cytotoxicity in HEK293 cells - 8 hour (AID 1224884); note: nearly all actives have a fitted effect of over 35% in size; note: potency is the fitted concentration of half-maximal effect
Summary of the method: (§2)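 Dead-cell fluorescence measured kinetically: asymmetric cyanine dye, HEK293, 600 cells/well, 5 h settle, 23 nL cpd/DMSO, 37 C, reads 0–40 h every 8 h.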

[4] = qHTS RealTime-Glo MT Cell Viability Assay in HEK293 cells - 8 hour (AID 1224887); note: top concentration of the series differs between compounds; nearly all actives have a fitted effect of over 50% in size
Summary of the method: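 600 HEK293 cells per well, dispensed already mixed with RealTime-Glo MT reagents. Compound dosing came 5 h later. The same wells were read for luminescence at 0, 8, 16, 24, 32 and 40 h of exposure at 37 C.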

[5] = A CellTox Green Cytotoxicity Assay to monitor cytotoxicity in HEK293 cells - 16 hour (AID 1224888); note: nearly all actives have a fitted effect of over 35% in size; note: potency is the fitted concentration of half-maximal effect
Summary of the method: as §2

[6] = qHTS RealTime-Glo MT Cell Viability Assay in HepG2 cells - 0 hour (AID 1224889); note: nearly all actives have a fitted effect of over 50% in size; note: potency is the fitted concentration of half-maximal effect
Summary of the method: (§3)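 Compound treatment began 5 h after plating HepG2 cells (600/well) with NanoLuc luciferase and prosubstrate. Plates stayed at 37 C for 40 h; luminescence was captured at six time points, 0 h through 40 h.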

[7] = qHTS assay to identify small molecule antagonists of the estrogen receptor alpha (ER-alpha) signaling pathway using the BG1 cell line in the presence of 0.1 nM 17-beta-estradiol - cell viability counter screen (AID 1259241); note: nearly all actives have a fitted effect of over 40% in size; note: potency is the fitted concentration of half-maximal effect
Summary of the method: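 In this screen, hormone-deprived VM7Luc4E2 cells were seeded at 4,000 per well, dosed with compound and 0.1 nM estradiol final, and incubated 22 hr at 37C and 5% CO2; fluorogenic live-cell protease signal reported viability.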

[8] = qHTS assay to identify small molecule antagonists of the androgen receptor (AR) signaling pathway using the MDA cell line in the presence of 0.5 nM R1881 - cell viability counter screen (AID 1259242); note: nearly all actives have a fitted effect of over 45% in size
Summary of the method: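 qHTS format. MDA-kb2 (MMTV-luc, AR/GR responsive) + cpd + 0.5 nM R1881 final, 16 hr 37C/0% CO2 → CellTiter-Fluor 30 min → fluorescence intensity.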

[9] = target: Estrogen receptor (Homo sapiens) (UniProt P03372); assay: qHTS assay to identify small molecule antagonists of the estrogen receptor alpha (ER-alpha) signaling pathway using the BG1 cell line in the presence of 0.1 nM 17-beta-estradiol (AID 1259244); note: nearly all actives have a fitted effect of over 50% in size
Estrogen receptor (Homo sapiens), sequence (P03372 whole entry, looked up): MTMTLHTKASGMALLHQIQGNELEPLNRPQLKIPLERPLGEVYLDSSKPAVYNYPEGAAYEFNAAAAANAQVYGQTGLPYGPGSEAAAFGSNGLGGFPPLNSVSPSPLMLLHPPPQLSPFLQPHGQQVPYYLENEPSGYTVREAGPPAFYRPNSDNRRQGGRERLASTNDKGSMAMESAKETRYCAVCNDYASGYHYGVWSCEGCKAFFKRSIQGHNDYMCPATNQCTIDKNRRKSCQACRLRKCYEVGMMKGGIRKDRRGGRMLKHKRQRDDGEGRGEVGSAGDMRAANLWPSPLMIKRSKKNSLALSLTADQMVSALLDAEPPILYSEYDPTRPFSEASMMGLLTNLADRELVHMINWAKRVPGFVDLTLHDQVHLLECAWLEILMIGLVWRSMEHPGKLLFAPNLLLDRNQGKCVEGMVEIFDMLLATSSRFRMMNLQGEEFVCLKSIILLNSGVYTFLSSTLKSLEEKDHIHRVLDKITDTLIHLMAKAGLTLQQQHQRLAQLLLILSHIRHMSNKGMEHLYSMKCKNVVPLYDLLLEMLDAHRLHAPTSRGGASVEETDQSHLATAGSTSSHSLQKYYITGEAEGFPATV
Summary of the method: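 Reporter is a stably transfected luciferase under four estrogen responsive elements in VM7Luc4E2 cells expressing native full-length ER-alpha; inhibition of 0.1 nM (final) 17beta-estradiol-driven signal over 22 h is read by luminescence.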

[10] = qHTS assay to identify small molecule HDAC inhibitors (AID 1259364); note: potency is the fitted concentration of half-maximal effect;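 note: wild-type HCT-116 cells with endogenous class I/II HDAC activity; nearly all actives have a fitted effect of over 45% in size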; for activity change, negative = inhibition: top concentration of the series differs between compounds
Summary of the method: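 Quantitative high-throughput format: overnight-seeded HCT-116 cells got compounds for 2 hr at 37C; HDAC-Glo I/II reagent added, 30 min RT, luminescence measured.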

[11] = qHTS assay to identify small molecule HDAC inhibitors - cell viability counter screen (AID 1259365)
Summary of the method: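 Measured quantity is CellTiter-Glo luminescence from wild-type HCT-116 cells after compound incubation of 2hr at 37C, 5% CO2; reagent developed 30min at room temperature.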

[12] = qHTS assay to identify small molecule antagonists of the sonic hedgehog signaling (Shh) pathway - cell viability counter screen (AID 1259367); note: nearly all actives have a fitted effect of over 55% in size; note: potency is the fitted concentration of half-maximal effect
Summary of the method: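 Conditioned medium drove Shh signaling in 3T3 Gli1-Luc cells exposed to compounds at 37C and 5% CO2. Viability was determined from CellTiter-Fluor fluorescence, with reagent incubated 1 hr after 23 hr of treatment.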

[13] = qHTS assay to identify small molecule agonists of the sonic hedgehog signaling (Shh) pathway (AID 1259368; calls by dose curve;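 note: NIH/3T3-derived 3T3Gli1-Luc cells carrying a stable Gli1-driven firefly luciferase reporter; series mostly up to about 92 µM; nearly all actives have a fitted effect of over 15% in size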)
Summary of the method: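 Quantitative high-throughput format using a Gli1-driven firefly luciferase reporter line derived from NIH/3T3 cells. After a 24 hr compound treatment at 37 C and 5% CO2, luminescence reported Gli1 response element activity.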

[14] = A CellTox Green Cytotoxicity Assay to monitor cytotoxicity in HepG2 cells - 8 hour (AID 1224890); note: nearly all actives have a fitted effect of over 45% in size
Summary of the method: as §1

[15] = qHTS assay to identify small molecule agonists of the sonic hedgehog signaling (Shh) pathway - cell viability counter screen (AID 1259366); note: nearly all actives have a fitted effect of over 50% in size; note: potency is the fitted concentration of half-maximal effect
Summary of the method: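 In quantitative high-throughput format, 3T3 Gli1-Luc cells were exposed to compounds for 24hr and multiplexed for viability using CellTiter-Fluor, incubated 1hr at 37C before the fluorescence read.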

[16] = qHTS RealTime-Glo MT Cell Viability Assay in HEK293 cells - 24 hour (AID 1224886)
Summary of the method: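 Quantitative high-throughput screen of the Tox21 10K library in HEK293: cells and RealTime-Glo reagents plated together, compound added at 5 h, luminescence monitored through 40 h at 37 C.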

[17] = qHTS assay to identify small molecule antagonists of the sonic hedgehog signaling (Shh) pathway (AID 1259369; calls by dose curve; note: nearly all actives have a fitted effect of over 45% in size)
Summary of the method: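 Stable Gli1-Luc reporter NIH/3T3 clone; quantitative HTS in stimulated mode with conditioned medium. Luminescence measured after 24hr compound treatment at 37 C.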

[18] = qHTS RealTime-Glo MT Cell Viability Assay in HepG2 cells - 16 hour (AID 1224885); note: nearly all actives have a fitted effect of over 50% in size
Summary of the method: as §3

[19] = qHTS assay to identify small molecule phospholipidosis (PLD) inducers (AID 1259344; active = well fitted curve in the direction sought with a large enough effect; an effect the other way counts as inactive or inconclusive)
Summary of the method: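 After 4 h attachment on collagen I, HepG2 cells were dosed with compound alongside LipidTOX Red, kept 24 h at 37 C, fixed, and imaged for lamellar phospholipid pits.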
% is set by controls: 0 for no effect and ±100 for the full control effect.

NC(=O)C(c1ccccc1)(c1ccccc1)[C@@H]1CCN(CCc2ccc3c(c2)CCO3)C1
active: Potency [1] 23.9 µM | Potency [2] 23.9 µM | Potency [3] 21.3 µM | Potency [5] 21.3 µM
inactive: Potency [4] | Potency [6] | Potency [7] | Potency [8] | Potency [9] | Potency [10] | Potency [11] | Potency [12] | outcome [13]

CCCCc1nc2cccnc2n1Cc1ccc(-c2ccccc2-c2nnn[nH]2)cc1
inactive: Potency [1] | Potency [2] | Potency [3] | Potency [5] | Potency [14] | Potency [7] | Potency [8] | Potency [9] | Potency [10] | Potency [11] | outcome [13]
active: Potency [6] 24.5 µM | Potency [15] 15.4 µM

COC(C)(C)CCO
inactive: Potency [1] | Potency [2] | Potency [3] | Potency [16] | Potency [4] | Potency [5] | Potency [6] | Potency [7] | Potency [8] | Potency [10] | Potency [11] | Potency [15] | Potency [12] | outcome [13] | Potency [17]

CCCCC
active: Potency [10] 1.69 µM
inactive: Potency [1] | Potency [2] | Potency [3] | Potency [16] | Potency [4] | Potency [6] | Potency [14] | Potency [7] | Potency [8] | Potency [11] | Potency [15] | outcome [13]

CCOc1ccc(N=Nc2ccc(/C=C/c3ccc(N=Nc4ccc(OCC)cc4)cc3S(=O)(=O)O)c(S(=O)(=O)O)c2)cc1
inactive: Potency [1] | Potency [2] | Potency [3] | Potency [16] | Potency [4] | Potency [5] | Potency [6] | Potency [10] | Potency [11] | outcome [13]
active: Potency [7] 24 µM | Potency [15] 30.2 µM | Potency [12] 21.4 µM

CCc1c(C(=O)NN2CCCCC2)nn(-c2ccc(Cl)cc2Cl)c1-c1ccc(Br)cc1
inactive: Potency [1] | Potency [2] | Potency [3] | Potency [16] | Potency [5] | Potency [6] | Potency [14] | Potency [7] | Potency [8] | Potency [9] | Potency [10] | Potency [11] | Potency [15] | Potency [12] | outcome [13] | Potency [17]

CCCCOC(=O)CCCCCCCC(=O)OCCCC
inactive: Potency [1] | Potency [2] | Potency [3] | Potency [16] | Potency [4] | Potency [5] | Potency [6] | Potency [14] | Potency [7] | Potency [8] | Potency [10] | Potency [11] | Potency [15] | Potency [12] | outcome [13] | Potency [17]

CC1=CCCC(C)(C)C12CCC(C)O2 (stereo not given)
inactive: Potency [1] | Potency [2] | Potency [18] | Potency [16] | Potency [4] | Potency [5] | Potency [6] | Potency [14] | Potency [7] | Potency [8] | Potency [10] | Potency [11] | Potency [15] | Potency [12] | outcome [13]

CN(C)c1ccc(/C=C/c2ccc([N+](=O)[O-])cc2)cc1
inactive: cytotoxicity [1] 4.44% [at 6.97 µM] | cytotoxicity increase [2] 16% [at 6.97 µM] | activity change, negative = cytotoxic [18] -7.1% [at 6.97 µM] | activity change, negative = cytotoxicity [16] -4.06% [at 6.97 µM] | activity change, negative = cytotoxicity [4] -2.66% [at 6.97 µM] | activity change, negative = cytotoxicity [6] -8.4% [at 6.97 µM] | cytotoxicity increase [14] 23.9% [at 6.97 µM] | activity change, negative = cytotoxicity [7] 7.98% [at 8.39 µM] | viability change, negative = cytotoxic [8] 4% [at 8.39 µM] | activity change, negative = cytotoxicity [11] -0.457% [at 8.39 µM] | viability change, negative = cytotoxic [12] 8.12% [at 8.39 µM] | activity change [13] 7.46% [at 8.39 µM] | activity change, negative = inhibition [17] 48% [at 8.39 µM]
active: Potency [10] 0.872 µM

CC(C)O.CC(C)O.CCOC(=O)/C=C(\C)O.CCOC(=O)/C=C(\C)O.[Ti]
inactive: Potency [1] | Potency [2] | Potency [18] | Potency [16] | Potency [4] | Potency [5] | Potency [6] | Potency [14] | Potency [7] | Potency [8] | Potency [10] | Potency [11] | Potency [15] | Potency [12] | outcome [13] | Potency [17]

C[N+](C)(C)CCOC(=O)CCC(=O)OCC[N+](C)(C)C
inactive: Potency [1] | Potency [2] | Potency [18] | Potency [16] | Potency [4] | Potency [6] | Potency [14] | Potency [8] | Potency [9] | Potency [10] | Potency [11] | Potency [15] | outcome [13]

O=C(O)c1ccc(S(=O)(=O)O)cc1C(=O)O
inactive: Potency [1] | Potency [2] | Potency [18] | Potency [5] | Potency [14] | Potency [7] | Potency [8] | Potency [9] | Potency [10] | Potency [11] | Potency [15] | outcome [13] | Potency [17]

CCC(C)c1cc(C(C)(C)C)c(O)c(C(C)(C)C)c1 (stereo not given)
inactive: Potency [1] | Potency [2] | Potency [18] | Potency [16] | Potency [4] | Potency [6] | Potency [14] | Potency [7] | Potency [8] | Potency [10] | Potency [11] | Potency [15] | Potency [12] | outcome [13] | Potency [17]

Brc1c2ccccc2c(Br)c2ccccc12
inactive: cytotoxicity [1] 5.32% [at 6.97 µM] | cytotoxicity increase [2] 2.42% [at 6.97 µM] | activity change, negative = cytotoxic [18] -0.25% [at 6.97 µM] | activity change, negative = cytotoxicity [16] 1.98% [at 6.97 µM] | activity change, negative = cytotoxicity [4] -3.92% [at 6.97 µM] | activity change [5] -0.0109% [at 6.97 µM, active compounds read high] | activity change, negative = cytotoxicity [6] 2.26% [at 6.97 µM] | cytotoxicity increase [14] 2.74% [at 6.97 µM] | activity change, negative = cytotoxicity [7] 3.89% [at 8.39 µM] | viability change, negative = cytotoxic [8] 2.88% [at 8.39 µM] | activity change, negative = inhibition [9] 0.899% [at 8.39 µM] | activity change, negative = inhibition [10] 3.07% [at 8.39 µM] | activity change, negative = cytotoxicity [11] 1.69% [at 8.39 µM] | viability change, negative = cytotoxic [15] 2.56% [at 8.39 µM] | viability change, negative = cytotoxic [12] -7.11% [at 8.39 µM] | activity change [13] -0.511% [at 8.39 µM] | activity change, negative = inhibition [17] 2.55% [at 8.39 µM]

NC(N)=NCCC[C@H](N)C(=O)O
inactive: cytotoxicity [1] 1.18% [at 6.97 µM] | cytotoxicity increase [2] -4.17% [at 6.97 µM] | activity change, negative = cytotoxic [18] 0.73% [at 6.97 µM] | activity change, negative = cytotoxicity [16] 4.77% [at 6.97 µM] | activity change, negative = cytotoxicity [4] 6.66% [at 6.97 µM] | activity change [5] -19.2% [at 6.97 µM, active compounds read high] | activity change, negative = cytotoxicity [6] 0.79% [at 6.97 µM] | cytotoxicity increase [14] -1.13% [at 6.97 µM] | activity change, negative = cytotoxicity [7] 2.44% [at 8.39 µM] | viability change, negative = cytotoxic [8] 3.68% [at 8.39 µM] | activity change, negative = inhibition [9] 4.47% [at 8.39 µM] | PLD induction [19] -2.12% [at 7.66 µM] | activity change, negative = inhibition [10] 1.7% [at 8.39 µM] | activity change, negative = cytotoxicity [11] 4.6% [at 8.39 µM] | viability change, negative = cytotoxic [15] -3.86% [at 8.39 µM] | viability change, negative = cytotoxic [12] 1.21% [at 8.39 µM] | activity change [13] -0.124% [at 8.39 µM] | activity change, negative = inhibition [17] 18.9% [at 8.39 µM]
